# The supplement of paper PMC11417369
# Over roughly 25,000 sequences, “ln(normalized median fluorescence intensity)” has its median near 7.1; the highest 2% begin near 10. Many of the other results were omitted from the sample, so the highest values are more common in it than they were.
# System: PfSIP2 AP2 domain 1 (GST-tagged)
# Test: gcPBM binding intensity (ln(normalized median fluorescence intensity)); higher = stronger DNA binding
# Method in brief: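 The binding buffer was 1× PBS containing 1% milk, 0.2 mg/ml BSA, 0.5% salmon testes DNA and 0.03% Triton X-100. In it, GST-tagged P. falciparum DNA-binding domains expressed in E. coli were applied for 1 h to an Agilent 4 × 180k array of primer-extended double-stranded 36-bp intergenic genomic probes plus negative controls. Binding intensity, read with Alexa488 anti-GST antibody and a 488 nm scan, is the highest Masliner-normalised natural-log median intensity across replicate spots of either probe orientation.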
row,Sequence,gcPBM binding intensity (ln)
1,GACTACACACAAGGGTGTACATATATATTATATATA [XGTACX_site2247],7.31
2,ATATATTTTATATGTGTGCACTATATATATATATAT,10.2
3,CAGGTGCACTATATTACACACGCTTCTTTTTTTTTA [CACACA_site2069],12.4
4,ATTTTATGAAATGTTGCACACAAAAAACAACATGTT [CACACA_site8408],7.66
5,TTTTAATTTATTTATGCACACATATATAATTACACA [CACACA_site8126],7.52
6,TTATTTACTTATTGCACACATATAAAATATATTTAT [CACACA_site3101],7.74
7,AATCCTTCATATGTAGTGCATATTAACAAAATAAAA [GTGCAC_site9500],8.78
8,TAAAATTAAATGAAATCATTATTCATTTTTATTTTA [CACACA_negctrl_site1281],6.67
9,ATATGTAGAAGTAATGCACACATATGTATATATATA [CACACA_site8796],8.38
10,GCATATGATGAGCATATAATCATAAGAAAAAAAAAA [CACACA_negctrl_site701],6.72
11,TATTTTATATAAAGGTGTACTTATACAAAAATATAT [XGTACX_site7435],7.22
12,ATTTATATTACCCTTGCATGTAGGTGCAATTTTTTT [TGCATGCA_site757],11
13,CTTATAAGAATACTAGTGCACATAATTTAACGAAAA,10.6
14,ATATAAACAAAGCAGTGCACGTAAACAAAACATATA [CACACA_negctrl_site1076],10.4
15,TAATATGAAATGTGTACACACGCACCCACAAAAAAA [CACACA_site8949],10.7
16,TATATTTATATCATCACACATTTTTTTTTTCTTTTT [CACACA_site6150],6.58
17,TAATGTTGAGAATTTTGTACATATAGATCAATTTAT [XGTACX_site5426],6.84
18,TATTAAATATATATTACATGCAAAAAAAAAAAACAA [TGCATGCA_site705],7.13
19,TTCATTAAAATTATTACACACAGTTCTTCAACCAAA [CACACA_site3504],6.84
20,TATAATAATATTTATTGTACAATTAGTTTAATTCAT [XGTACX_site272],7.08
21,TGATAAGTATACTAAAGTACATGAAAAATAACTTCC [XGTACX_site6908],6.87
22,CCTTTCCTTTTATAAGTGCATATAACAAATGTATAC [GTGCAC_site9872],8.88
23,CATTTTGTTTTAAAGTGTACATTATGTAATATAAAA [XGTACX_site647],7.15

row,Sequence,gcPBM binding intensity (ln)
1,TCACATTTTGGACACGTGCACATATATTTGATACAT,8.43
2,ACATATTTTATTTTTTGTACACATATATTATTTTTT [XGTACX_site6528],7.28
3,AATAGTCGGGTGCATACACACCTTAAATATAATATA [CACACA_site8271],11.3
4,AACTGTACAATTTTTGTGCACAATAATTATTAATAT [GTGCAC_site9462],8.74
5,ATATATATATATATATGTACATAGAGAAGTATCTTT [XGTACX_site4737],9.91
6,AATGTGCAAACAAACTGTACTTTTTTTTTTTTTTTT [XGTACX_site928],7.84
7,TATTAAAAATGTTAAGTGCAAAAATAAAAATTGTGG [GTGCAC_site9854],7.71
8,AATAAATAGATATATACACACATATATGTGTACATA [CACACA_site7476],7.06
9,CATTTTTTGCTTTCAACACACATACAATATATATAA [CACACA_site6127],7.26
10,TTATATAAAGAATGTACACACAGAAATGCACAGACA [CACACA_site5288],8.26
11,ATAAATAAATTTATACGTACACATAATATATATATA [XGTACX_site4634],8.89
12,AATATTAAACAAAATAAATATATAAAAAATAAATAA [GTGCAC_negctrl_site93],6.79
13,TTTATTTGTTCATGCGTGCACTTGATAACAATGTAC [GTGCAC_site9561],9.9
14,AACAAGTTGCATGGTGCACACATGTATTTATATCTA [CACACA_site5414],11.8
15,AAACAATTTGGGTGTACACATGATACGTTCGATGAG [CACACA_site5160],7.18
16,AAATATAAGAAAAAGGTGCTTTTTTTTTTTTTTTTT [GTGCAC_site9700],8.42
17,TATGAAAAAATATATACACACATAATAAAGGTATAT [CACACA_site3737],6.9
18,TTTGAAAAGTATGAGGTGCAAAAAATGTAATGAAAT,10.2
19,AGCATTTTTCATTTTGCACACATGTTTTATGTGTAT [CACACA_site3454],7.11
20,AATAATAAAAAAAGTGCACACACATAATATATATAT [CACACA_site9100],10.6
21,AATAGAACAAATAAAACACACACATATATATATATA [CACACA_site8893],9.42
22,GGTATACATATTAAATGTACATATTTTAACAATAAG [XGTACX_site4868],7.1
23,AATAATGAAAAATCAAATAACCTAAATTACAACTGT [XGTACX_negctrl_site65],6.91

row,Sequence,gcPBM binding intensity (ln)
1,TAAATATAAAAATGCACACACACAAAAAAAAAAAAA [CACACA_site895],7.44
2,ATATTCTTGTTTAATACACACTGTAGTATTATATAT [CACACA_site4400],7.17
3,TTTTAAAAAACAAACACACACGTAGAAAAAAAAAAA [CACACA_site4608],6.99
4,TCAAATATTCATAAATGTACATTTATTTTTCTCCTT [XGTACX_site5827],6.74
5,ACGTAAACATGTAGAAGGCATTACACAATGGTATAC [TGCATGCA_negctrl_site512],6.75
6,TAATAATTAATTAATATAATATTTTTTCATAATTAT [XGTACX_negctrl_site602],6.82
7,TATTTATATTTATACACACACACAAAAAAAAAAAAA [CACACA_site6817],7.22
8,TATATATTATACACGTGTACACATTATAACAATATA [XGTACX_site7799],7.4
9,TAAAAACAAAAATGTTGTACATAATATAAAACAATT [XGTACX_site6380],7.04
10,ATATATAAAAATTAGGTGCATTAAATTAAAATATAT,10.3
11,TTAAAAGAATATAATGCACACATTATTTTATTTTAT [CACACA_site3772],7.03
12,TTTTTTTTTGGGTGTACACATGAATATATATTTTTT [CACACA_site5254],7.83
13,CATTATAAAAAATAAAAAAGAAATAATTGTATATGC [CACACA_negctrl_site478],7
14,TCATTGAAAATTGTTGCACACATAATAATTAAATAT [CACACA_site8554],7.36
15,AAAAAAAGAAATTAGGTGCATAGCATTAACCGATAA [GTGCAC_site9582],10.1
16,TTTTTTTTTTTTTGTTGTACCCATCATATATACATA [XGTACX_site4342],7.11
17,TAAATTGGTGCAAAGTGTACATATATATCTTTCCTA [XGTACX_site5458],11.4
18,TATTTCAAAATATGGGTGCAGTTCTTCATGATATAT [GTGCAC_site9658],10.7
19,TATATATATAGAAATGCATGTTAATAAAAGTTATAA [TGCATGCA_site947],8.13
20,AGTATAAATAAATCATAAACATATATATATATATAT [GTGCAC_negctrl_site356],9.25
21,ATATATATATATAGTGCACACTTAAGAATATAAAGA [CACACA_site4771],10.2
22,AGAATGAAATAATATACACACAAAGGAAAAATGTAA [CACACA_site3911],6.76
23,ACTTTAACCTGAACGGTGCATAAAATTTTGGCATTA,10.8

row,Sequence,gcPBM binding intensity (ln)
1,TTTTTTTTTTTTTTTTTTTTTTTTTTATGATATATA [GTGCAC_negctrl_site365],6.82
2,AATTTATTTTTAAAAAGTACATACTTAAGAAAACGA [XGTACX_site3660],7.59
3,ATACATATTAACAAGGTGCAAATGGATTTCATAAAA [GTGCAC_site9775],10.7
4,TTCTTTTTAATGTCGGTGCAACTCCATAAAAACAAA [GTGCAC_site9488],10.8
5,ATGGAATATTTCATGATTTTTTTAATTTTTTTATTG [XGTACX_negctrl_site55],6.6
6,AAAATACACGCATACACACACACACCCACCCATATA [CACACA_site639],7.14
7,AAGCGAATCTATATCACACACAAAAAAATCAGACTA [CACACA_site7072],6.94
8,ATGTAGAAGTAATGCACACATATGTATTTATATATA [CACACA_site5391],7.26
9,ATAATAAATACACTAGTGCAAAATAATATATGTACT [GTGCAC_site9707],8.13
10,TAATATAATCTGAGTGCACACAAATAAATAAACATA [CACACA_site8032],10.3
11,AAATATTATAAAAAGGTGCATTTTTATTATATGAGT,11
12,TTTTGAAGTAACAAATAAATAAATAAATATATAAAA [GTGCAC_negctrl_site517],6.92
13,AAAAAAACAACATGCACACGCACACCCAAAAAAAGC [CACACA_site72],7.96
14,GAAAAAAAAAAAAATACACACAAATTGGTATATAAC [CACACA_site6315],6.75
15,ATATACATATATATATGTACTGAAAAGAAAAGAATT [XGTACX_site150],7.08
16,ATACACACAGCCTAAACATGCATATAGAAAAAAGAA [TGCATGCA_site1028],7.4
17,TAAACATAAATATGCACACATATACATATATTCATA [CACACA_site2667],7.34
18,ATATAATCAACTGCAAAGGTTTAAAAGGAAAAAATA [CACACA_negctrl_site989],6.79
19,TGTTATTTTAAAAAAAAAATTATTAACTTAAAAAAA [CACACA_negctrl_site1641],6.68
20,TTAAAAATGAACATATGTACATATATATATATATAT [XGTACX_site7923],9.39
